High-throughput results as filed in PubChem BioAssay.
Shown are actives, neighbours in structure and some others; about 3.5% of the full set was active somewhere.
FBW7 activator = human FBW7 E3 ligase activation, primary screen | Q969H0 | actives 0.13% (n = 650,000) | normalized activity (activation), % at 26.1 µM | AlphaScreen FBW7–phospho-cyclin E peptide binding, activator screen; in the data active means normalized activity above about 1.9%;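 further: purified mutant Fbw7 with reduced substrate affinity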
TEAD-YAP block = TEAD-YAP interaction inhibition; HEK-TIYL cells, TEAD-Gal4/YAP UAS-luciferase luminescence; inhibition, % at 9.12 µM; actives 1.4% (n = 640,000); in the data active means inhibition above about 32%;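 further: 0% = median of test compound wells and 100% = reference inhibitor wells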
GPR151 activ = activators of human GPR151 | AID 1508602 | activation, % at 11.2 µM | actives 1% (n = 650,000) | PathHunter beta-arrestin GPR151 cells, luminescence | Q8TDV0; in the data active means activation above about 4.9%;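 further: 0% = median of compound wells and 100% = cells with positive control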
Target sequence (Q8TDV0 whole entry, looked up): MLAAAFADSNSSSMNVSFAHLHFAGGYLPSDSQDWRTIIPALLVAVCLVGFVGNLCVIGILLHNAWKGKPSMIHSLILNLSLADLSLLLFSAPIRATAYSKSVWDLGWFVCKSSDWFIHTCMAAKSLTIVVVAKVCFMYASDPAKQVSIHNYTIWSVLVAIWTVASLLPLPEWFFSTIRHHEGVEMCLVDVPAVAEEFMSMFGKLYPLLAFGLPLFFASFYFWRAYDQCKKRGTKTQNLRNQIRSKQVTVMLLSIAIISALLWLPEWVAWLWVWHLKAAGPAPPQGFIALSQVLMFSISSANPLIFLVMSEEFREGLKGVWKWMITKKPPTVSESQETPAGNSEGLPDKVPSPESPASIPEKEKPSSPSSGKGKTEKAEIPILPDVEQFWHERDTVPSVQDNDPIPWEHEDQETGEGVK
MITF inh = inhibitors of human MITF | O75030 | AlphaScreen MITF homodimerization, bead proximity signal | inhibition, % at 2.6 µM | actives 0.91% (n = 650,000); in the data active means inhibition above about 50%;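 further: 0% = vehicle wells with protein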
* marks the source's active call; other numbers are inactive results.

SMILES	FBW7 activator	TEAD-YAP block	GPR151 activ	MITF inh
CC(C)CC(NC(=O)C(N)COCc1ccccc1)C(=O)NN (stereo unspecified)	0	-6	0	0
CCOc1ccc2[nH]c(=O)c(CN(CCOC)C(=O)Nc3ccc(SC)cc3)cc2c1	0	-36	-1	2
Cc1ccc2nc(-c3ccc(NC(=O)/C=C\C(=O)O)cc3)sc2c1	0	35*	0	-1
COc1cc(Cl)c(C)cc1NC(=S)N(Cc1ccc(Cl)cc1)Cc1ccc(C(=O)O)cc1	0	9	1	9
COc1ccc(CCNC(=O)c2c(C)oc3c2cc(OC(C)=O)c2ccccc23)cc1OC	0	-9	2	-2
CCn1cc(C(=O)N2CCN(c3ccccc3OC)CC2)c(=O)c2ccc(C)nc21	0	-1	0	1
N#Cc1c(NC(NC(=O)c2cccs2)(C(F)(F)F)C(F)(F)F)sc2c1CCCC2	0	8	-1	-3
Cc1ccccc1-c1nc(CSCC(=O)N2CCCC2)c(C)o1	0	56*	-1	-9
Cc1cccc(OCC(=O)Nc2nccs2)c1	0	54*	-6	-11
Cc1ccc(N(CC(=O)Nc2cccc(Cl)c2C)S(C)(=O)=O)cc1Cl	0	-2	0	-4
Cc1c2oc3c(C)ccc(C(=O)OC(C)C4NC(=O)C(C(C)C)N(C)C(=O)CN(C)C(=O)C5CCCN5C(=O)C(C(C)C)NC4=O)c3nc-2c(C(=O)OC(C)C2NC(=O)C(C(C)C)N(C)C(=O)CN(C)C(=O)C3CCCN3C(=O)C(C(C)C)NC2=O)c(N)c1=O (stereo unspecified)	0	96*	3	-2
CC(=O)c1cccc(-c2cnc3c(NCC4CC4)nccn23)c1	-1	-61	0	7
COc1ccc(CN2CCN(C(=O)c3ccccc3)CC2)cc1Br	0	6	-2	46
CC(=O)Nc1ccc(S(=O)(=O)Nc2ncn[nH]2)cc1	0	-5	0	-4
FC(F)(F)c1ccc(Cn2cnc3c(NC4CCN(Cc5ccccc5)CC4)nc(Cl)nc32)cc1	0	20	1	4
COc1ccc(N2CCN(S(=O)(=O)CCCNC(=O)C3CCCC3)CC2)cc1	0	7	2	6
CCCCCCOc1ccc(N2C(=O)/C(=C/c3ccccc3F)N=C2c2ccc(Br)cc2)cc1	0	-1	1	2
COc1ccc(C(=O)NCc2ccc(C(=O)NCCc3ccccc3)cc2)cc1OC	1	1	0	12
CN1/C(=C\C(C[N+](=O)[O-])c2ccc3c(c2)OCO3)C(C)(C)c2ccccc21 (stereo unspecified)	0	49*	0	8
CN(Cc1ccccc1)C(=O)C(Cc1ccccc1)NS(=O)(=O)c1cccs1 (stereo unspecified)	0	36*	1	4
CSc1ncc(CN2CCN(CCc3ccccc3)C(CCO)C2)cn1 (stereo unspecified)	0	16	1	2
Cc1cccc(-n2ncc3c(Nc4cccc5c4CCCC5)ncnc32)c1	0	42*	0	18
Oc1c(C(Nc2ccccn2)c2ccc3c(c2)OCO3)ccc2cccnc12 (stereo unspecified)	-1	87*	0	22
CCN(CC)S(=O)(=O)c1cccc(C(=O)Nc2ccc(C#N)cc2)c1	0	47*	5	0
O=C1C2CCCCC2C(=O)N1c1ccc2c(c1)CCC2 (stereo unspecified)	0	-18	-3	19
SMILES	FBW7 activator	TEAD-YAP block	GPR151 activ	MITF inh
CN(C)C(=O)C(=O)Nc1ccc(Cl)c(C(=O)N2CCC(Oc3ccc(Cl)cn3)CC2)c1	0	48*	0	4
CC(=O)NC(c1ccco1)c1cc([N+](=O)[O-])c2cccnc2c1O (stereo unspecified)	0	-2	-1	55*
CN1CCN(Cc2cc(=O)oc3ccc4ccccc4c23)CC1	0	1	1	9
COCCN=c1scc(-c2ccco2)n1/N=C/c1ccc(O)c(O)c1O	0	-9	0	41
CN(C)c1cccc(NC(=O)Nc2cccc(NC(=O)Nc3cccc(N(C)C)c3)c2)c1	0	-2	0	0
COc1ccc(CNC(=O)c2cc3c(C)nc4ccccc4c3o2)c(OC)c1	0	34*	0	-9
O=C1CCCC2=C1C(c1ccc(O)cc1)Nc1ccc(C(=O)c3ccccc3)cc1N2 (stereo unspecified)	0	34*	0	4
Cc1n[nH]c(=O)nc1N/N=C/c1cc(Br)ccc1O	0	76*	-3	116*
COc1ccc(S(=O)(=O)N2CCCc3ccccc32)cc1C	0	37*	1	-24
Cc1ccc2nc(-c3ccc(C)c(N)c3)oc2c1	1	55*	-8	11
Cc1cccc(-n2c(SCC(=O)Nc3nccs3)nnc2-c2cccnc2)c1C	0	-1	-1	-24
Cc1ccnc(NC(c2cccs2)c2ccc3cccnc3c2O)c1 (stereo unspecified)	-2	52*	0	9
COc1ccc(/C(C)=N/NC(=O)c2ccncc2)cc1OC	0	-7	2	15
Cc1ccc(C(=O)CNC(=O)c2ccccc2)cc1	0	65*	-8	4
C[C@@H]1NC(=O)[C@@H]2C[C@H](NC(=O)c3ccccc3Cl)CN2C1=O	0	-5	2	-2
CS(=O)(=O)NC1CCC(Nc2cc(Nc3ccccc3C(N)=O)c(C(F)(F)F)cn2)CC1 (stereo unspecified)	1	98*	-2	11
O=c1[nH]c2ccc(N=Cc3ccc(O)c(O)c3O)cc2[nH]1	-1	-4	0	68*
CCOc1ccc(NC(=O)C2CC(=O)N(c3ccc(CC)cc3)C2)cc1 (stereo unspecified)	0	6	1	7
CC(C)n1cnc2c(NCc3nc4ccccc4[nH]3)nc(Nc3ccncc3)nc21	0	90*	0	-1
CCOc1ccccc1OCC(=O)N/N=C/c1cc(C)ccc1O	-2	61*	0	-14
O=C(CCCC(=O)N(CC(=O)NC1CCCCC1)Cc1ccccc1)Nc1ccccn1	0	6	0	13
COC(=O)c1c(N2C(N)=C(C#N)C(c3ccc([N+](=O)[O-])cc3)C3=C2CCCC3=O)sc2c1CCCCC2 (stereo unspecified)	0	16	1	17
Clc1ccc(CN2CCC(N3CCCCC3)CC2)cc1	0	-2	1	-12
O=C1N[C@@H](CC2CCCCC2)C(=O)N2CCN(C(=O)c3cc(F)c(F)cc3F)C[C@H]12	0	2	0	5
CC(=O)Nc1cccc(NC(=O)c2cn(-c3ccc(C)c(C)c3)c(=O)c3ccccc23)c1	0	44*	0	4
SMILES	FBW7 activator	TEAD-YAP block	GPR151 activ	MITF inh
CCCNc1nccn2c(-c3cccc(NC(C)=O)c3)cnc12	-1	69*	-1	-14
COc1cccc(C(=O)COC(=O)CCC(=O)Nc2ccc([N+](=O)[O-])cc2)c1	0	0	1	0
CCOc1ccc(NC(=O)CCCn2sc3ccccc3c2=O)cc1	0	6	3	6
Cc1cc(=O)oc2c1ccc1oc(C(=O)c3ccccc3)c(C)c12	0	49*	0	11
COc1ccc(C2C3COC(C)(C)CC3=NN2CCC#N)cc1 (stereo unspecified)	0	1	0	6
Cc1cccc(N(CCOC(=O)C2CC(=O)N(c3ccccc3)C2)C2=NS(=O)(=O)c3ccccc32)c1 (stereo unspecified)	0	-2	1	2
COc1ccc(CCNc2cc(N3CCN(S(C)(=O)=O)CC3)ccc2[N+](=O)[O-])cc1OC	0	60*	2	18
CN1CCN(c2ccc(CNS(=O)(=O)Cc3cccc(C(F)(F)F)c3)cc2)CC1	0	38*	0	4
